# Source: PubChem BioAssay
# This is a sample that favours compounds with a hit; in the whole collection about 6.3% have one here.
# Spn DPM-DC inh – blocks S. pneumoniae diphosphomevalonate decarboxylase; purified DPM-DC, PK/LDH coupled NADH fluorescence; calls only at 10 µM; 65,000 compounds, 0.49% hits;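 active = the 320 compounds with the highest percent inhibition in the single-dose primary screen, excluding strongly autofluorescent ones, cut at about 32% in these data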;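 note: kinetic rate of NADH fluorescence loss reporting ADP formed by the decarboxylase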
# NADH coupling – inhibition of NAD/NADH coupling enzymes, library profiling. coupled PK/LDH NADH assays, four targets. IC50, µM (highest dose often 10 µM), inactives show at the top dose inhibition. 65,000 compounds, 0.02% hits. AID 774;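 active = single-dose screening hits from any of four coupled enzyme assays that gave an IC50 when retested across doses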;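 note: the DPM-DC format reads NADH fluorescence rather than 340 nm absorbance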
# Fluor 339 460 – intrinsic fluorescence of library compounds, ex339/em460 – biochemical, MLSMR library, data from DPM-DC assay, artefact control, profiling panel | fluorescence fold increase at 10 µM | AID 709 | 65,000 compounds, 5.5% hits | compound autofluorescence, ex339/em460 nm, NADH buffer; hits give high values; 1 = no-compound wells, NADH background;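 active = at 10 µM, mean starting fluorescence two-fold or more over control wells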;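 note: signal is the first read of a kinetic run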
# Spn PMK inh – inhibitors of Streptococcus pneumoniae phosphomevalonate kinase. purified PMK, PK/LDH-coupled NADH absorbance 340 nm. AID 539. 65,000 compounds, 0.49% hits. inhibition, % at 10 µM;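 active = top-ranked compounds by inhibition in the single 10 µM screen, taking a fixed number of the strongest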;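 note: 0% = full reaction with DMSO carrier and 100% = background rate without enzyme reaction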
# A340 absorber – compound absorbs light at 340 nm | fold change at 10 µM | compound absorbance at 340 nm, fold over control | 65,000 tested, under 10 active;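 active = at 10 µM dose, initial 340 nm absorbance at least 2 fold that of control wells; inactive = change under 2 fold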;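 note: initial absorbance extrapolated from kinetic A340 decline of NADH oxidation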
# MK inhibit – blocks S. pneumoniae mevalonate kinase; purified MK, PK/LDH-coupled NADH absorbance 340 nm; inhibition, % at 10 µM; 65,000 compounds, 0.48% hits; AID 555;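 active = ranked among the strongest by inhibition in the single 10 µM screen, a fixed top-ranked set picked for dose follow-up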
# * marks the source's active call; other numbers are inactive results; i = inactive; . = not tested or not shown.
SMILES,Spn DPM-DC inh,NADH coupling,Fluor 339 460,Spn PMK inh,A340 absorber,MK inhibit
CCOC(=O)COc1ccc(S(=O)(=O)N2CCc3ccccc3C2)cc1,i,3%,1,4,0.97,2
Cc1nn(-c2ccccc2)c2sc(C(=O)C(C#N)c3ccccn3)cc12 (stereo not drawn),i,4%,1.3,11,1,0
CCOC(=O)c1ccc(CNC(=O)c2cc(C(C)(C)C)oc2C)o1,i,2%,1.1,4,1,2
COc1cc(OC)cc(OCC(O)Cn2ccnc2)c1 (stereo not drawn),i,6%,1.1,1,1,17
CC1=NC(C)Cc2ccccc21 (stereo not drawn),i,9%,1.1,16,1,12
COC(=O)c1cccc(CSc2nnc(C)s2)c1,i,1%,1.1,3,0.97,0
COc1ccccc1OCC(O)CN1C(=O)NC(C)(C)C1=O (stereo not drawn),i,17%,0.94,13,1,9
Nc1c(C(=O)NCCN2CCOCC2)c2nc3ccccc3nc2n1CCc1ccccc1,.,10%,3.9*,6,1,13
CC(C)=CCC(C)(C)CNC(=O)NC1CCCCC1,i,5%,1,8,1,5
COc1ccc2c(C)c(C(=O)NCC(C)O)oc2c1OC (stereo not drawn),.,10%,2.3*,15,1.1,4
COc1ccc(-c2cn3c(C)c(C(=O)Nc4cc(NC(C)=O)ccc4OC)sc3n2)cc1,.,4%,3.4*,17,1,2
COc1cc(OC)cc(-c2nc(-c3ccccc3)no2)c1,i,6%,1.2,4,1,10
COc1ccccc1-c1cc(C(F)(F)F)nc(S(=O)(=O)CCCC(=O)N2CCOCC2)n1,i,8%,1.4,3,1.1,2
CCNc1nc(NCc2ccccc2)nc(Oc2ccc(=O)[nH]n2)n1,i,4%,2.6*,4,1,7
CCN(CC(=O)Nc1c(C(=O)OC)[nH]c2ccc(C)cc12)c1ccc2c(c1)OCO2,i,7%,1.1,15,1.1,7
COCCn1c(C)cc2c(c1=O)C(c1ccccc1F)C(C#N)=C(N)O2 (stereo not drawn),i,9%,1.1,26*,1,2
N#Cc1c2n(c(=S)n(-c3ccccn3)c1=O)CCCCC2,i,3%,1,16,1,2
CCCOC(=O)C1=C(C)NC2=C(C(=O)CC(C)(C)C2)C1c1ccc(N(C)C)cc1 (stereo not drawn),i,1%,1.1,0,1.1,0
Cc1cc(C)c2c(n1)nn1c(NCCCN3CCOCC3)cc(C)nc21,.,3%,3*,5,1,4
CCCOc1ccc(-c2nc(C#N)c(N3CCN(C)CC3)o2)cc1,.,2%,3.9*,0,1.1,4
CC(C)COC(=O)N1CC(O)CC1C(=O)O (stereo not drawn),i,0%,1.1,0,1,1
Clc1ccc(COn2nnc3ccccc32)c(Cl)c1,i,4%,1.1,6,1.1,7
COC(=O)c1cc2c(=O)n3cccc(C)c3nc2n(Cc2cccnc2)c1=N,.,3%,2.3*,0,1,5
CCCCN(CC)CCNC(=O)c1cc2c(=O)n(C)c3ccccc3c2n1C,.,9%,2.1*,9,1.1,8
C#CCSc1nc(-c2cccs2)ccc1C#N,i,2%,1.9,14,1,2
SMILES,Spn DPM-DC inh,NADH coupling,Fluor 339 460,Spn PMK inh,A340 absorber,MK inhibit
CCC1SC2=NC(C)=C(C(=O)OC)C(c3cccs3)N2C1=O (stereo not drawn),i,10%,1.1,14,1.1,16
CCOC(=O)C1CCN(C(=O)Cc2ccc(OC)c(OC)c2)CC1,i,8%,1.1,22,1,2
c1ccc2oc(-c3nn4c(Cn5cnc6ccccc65)nnc4s3)cc2c1,i,9%,2.2*,11,1.1,8
O=C(CSc1nc2ccccc2c(=O)n1-c1ccc(Cl)cc1)c1ccco1,i,0%,1,0,1.1,0
CCOC(=O)C1CCN(c2cc(=O)n(Cc3ccc(F)cc3)c(=O)[nH]2)CC1,i,4%,1.1,7,1,6
O=C(Cc1coc(-c2ccc(F)cc2)n1)N1CCOCC1,i,11%,1,32*,1,0
Cc1cccn2c(=O)c3cc(C(N)=S)c(=N)n(CCCOC(C)C)c3nc12,i,2%,2*,2,1,0
CCN1CCN(c2cc(C)c3cc(NC(=O)c4ccncc4)ccc3n2)CC1,i,2%,1.1,2,1.1,3
Cc1c(OCc2nn[nH]n2)ccc2c(-c3ccccc3)cc(=O)oc12,i,3%,1.4,9,1.1,0
CCN(CC)c1ccc(-c2nc3cnccc3n2C)cc1,i,18%,2.5*,17,1.2,7
COc1ccc(N(Cc2cc3cc(OC)ccc3[nH]c2=O)C(=O)C2CCCO2)cc1 (stereo not drawn),i,10%,2.9*,0,1.1,8
Cc1ccc2cccc(SCC(=O)NCc3ccco3)c2n1,.,8%,3.9*,8,1.1,8
O=C(CSc1nnc(-c2ccc(Cl)s2)o1)N1CCc2ccccc21,i,0%,2*,0,1,0
Cc1nnc(SCc2ccccc2)n1N,i,4%,1,26*,0.96,4
CC1=C(C(=O)OCC(C)C)C(c2cc3c(cc2Br)OCO3)NC(=O)N1C (stereo not drawn),i,3%,1,12,0.99,9
Clc1ccc(OCCn2ccnc2)c(Cl)c1,i,4%,1.1,3,1.1,6
CC(CCc1ccccc1)NC(=O)c1ccncc1 (stereo not drawn),i,3%,1.1,10,1.1,0
Cc1cc(NC(=O)c2cc3nc4c(c(C(F)(F)F)n3n2)CCc2ccccc2-4)no1,.,16%,2.2*,23,1.1,8
CC(C)(C)OC(=O)NCCC(=O)Oc1ccc2ccc(=O)oc2c1,.,8%,2.3*,9,1,6
O=C(CNC(=O)c1cccs1)NCCN1CCN(c2ccccc2F)CC1,i,5%,1,25*,0.96,8
CCOC(=O)c1nn(-c2ccccc2C)c(=O)c(C#N)c1C,i,4%,1.1,9,1.1,2
COc1cc(C2Nc3cccc4cccc(c34)N2)cc(OC)c1O,.,2%,3.2*,18,1,0
CCCCN=CC1=C(O)C(C(=O)OC)C(C)(C)CC1=O (stereo not drawn),i,1%,1,4,1.1,0
COCCNC(=O)CSc1nc(-c2ccc(OC)c(OC)c2)cc(C(F)(F)F)n1,i,7%,2.1*,14,1,10
CN(C(=O)c1cccnc1)c1nnc(-c2ccccn2)s1,i,12%,2.2*,20,0.94,6
